Experimental findings from PubChem BioAssay (Tox21) are described below.

Records with an inconclusive call do not appear. Active and inactive are the calls of the source. Unless noted, calls come from the whole dose curve; as a rule, active = well fitted curve in the direction sought with a large enough effect in the repeat runs; inconclusive = weak or mixed curves; inactive = no such curve, though single readings can be large; an effect the other way counts as inactive or inconclusive.

The nature of test [1]: qHTS assay to identify small molecule antagonists of the estrogen related receptor (ERR) signaling pathway - cell viability counter screen (AID 1224818).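 Note: series mostly up to about 46 µM; viability measured after 17.5 h of compound exposure.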 In a few lines: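 In the same ERR cell assay, compound-treated wells (17.5 h, 37 C) were multiplexed with a fluorogenic viability reagent, CellTiter-Fluor, read after 30 min to flag cytotoxic substances.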
Test [2] is described as follows: qHTS assay to identify small molecule antagonists of the estrogen related receptor (ERR) signaling pathway (AID 1224819;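 note: luminescence from an ERR-driven luciferase reporter measured with One-Glo reagent; series mostly up to about 46 µM; nearly all actives have a fitted effect of over 50% in size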). In a few lines: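 qHTS in ERR cells, 2,000/well, 1536 format. Cpd (DMSO) added after 6 h settle, 18 h 37 C. One-Glo luminescence, 30 min RT.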
Test [3] is described as follows: qHTS assay to identify small molecule agonists of the estrogen related receptor (ERR) signaling pathway (AID 1224820). Note: potency is the fitted concentration of half-maximal effect. In a few lines:
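Cells: ERR line from NTP, 2,000/well. Pre-incubation 6 h, 37 C/5% CO2. Compound (DMSO) pin transfer, 18 h 37 C. One-Glo, 30 min RT, luminescence.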

The subject of test [4] is estrogen-related receptor alpha (ERRalpha) with PGC-1alpha coactivator, human. The test is described as follows: qHTS assay to identify small molecule antagonists of the estrogen related receptor signaling pathway with the pleiotropic PPARgamma coactivator (PGC) (AID 1224821; calls by dose curve;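 note: series mostly up to about 46 µM; lower luminescence signal means antagonism of PGC/ERR signalling; nearly all actives have a fitted effect of over 50% in size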). Put shortly:
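Luminescent read-out (One-Glo, 30 min at room temperature) following 18 h treatment of PGC/ERR cells at 37 C with compounds delivered in DMSO. Cells had settled 6 h at 37 C/5% CO2 before dosing.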

The nature of test [5]: qHTS assay to identify small molecule antagonists of the estrogen related receptor signaling pathway with the pleiotropic PPARgamma coactivator (PGC) cell viability counter screen (AID 1224822; note: series mostly up to about 46 µM). In a few lines: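 Compounds in DMSO, with positive and negative controls, were applied to PGC/ERR cells (2,000/well) and left 17.5 h at 37 C before CellTiter-Fluor detection.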

Test [6] can be described thus: qHTS assay to identify small molecule agonists of the estrogen related receptor signaling pathway with the pleiotropic PPARgamma coactivator (PGC) (AID 1224823). Note: potency is the fitted concentration of half-maximal effect. Put shortly:
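Steps: plate PGC/ERR cells at 2,000 cells/well; incubate 6 h, 37 C/5% CO2; pin-transfer compounds (DMSO); incubate 18 h, 37 C; add One-Glo; 30 min RT; read luminescence.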

Take `CC(C)Cc1ccc([C@H](C)C(=O)O)cc1`: the Potency result in test [1], in test [2], in test [3], in test [4], in test [5] and in test [6] was “inactive” each time.
In the case of `Nc1ncnc2c1nc(Br)n2C1OC2COP(=O)(O)O[C@@H]2C1O` (some centres undefined), the Potency result in test [1], in test [2], in test [3], in test [4], in test [5] and in test [6] was “inactive” throughout.
In the case of `C[C@H](O)C(=O)C1=Nc2c(nc(N)[nH]c2=O)NC1`, the Potency entry in test [1], in test [2], in test [3], in test [4], in test [5] and in test [6] was “inactive” each time.
In the case of `O=C(O)CCCC[C@@H]1CCSS1`, the Potency entry in test [1], in test [2], in test [3], in test [4], in test [5] and in test [6] was “inactive” each time.
Regarding `CCOC(=O)[C@H](CCc1ccccc1)N[C@@H](C)C(=O)N1[C@H](C(=O)O)C[C@H]2CCCC[C@@H]21`, the Potency entry in test [1], in test [2], in test [3], in test [4], in test [5] and in test [6] was “inactive” in each case.
In the case of `Cc1cccc(C#Cc2ccccc2)n1`, the Potency result in test [1], in test [2], in test [4] and in test [5] was “inactive” throughout. In addition, the Potency is 12.8 µM (active) in test [3] and 9.44 µM (active) in test [6].
For the compound `O=C1/C(=C/c2ccsc2)CC/C1=C\c1cccs1`, the Potency entry in test [1], in test [2], in test [4] and in test [5] was “inactive” in each case. For the same compound, the Potency in test [3] is 24.6 µM (active); in test [6], 21.1 µM (active).
`CCCCS(=N)(=O)CCC(N)C(=O)O` (centres undefined): the Potency entry in test [1], in test [2], in test [3], in test [4], in test [5] and in test [6] was “inactive” each time.
As to `CC(=O)/C(C)=N/O`, the Potency entry in test [1], in test [2], in test [3], in test [4], in test [5] and in test [6] was “inactive” each time.
For `COC(=O)[C@H]1[C@H]2C[C@H]3c4[nH]c5ccccc5c4CCN3C[C@H]2CC[C@@H]1O`, the Potency entry in test [1], in test [2], in test [3], in test [4], in test [5] and in test [6] was “inactive” throughout.
Regarding `COC(=O)C1=CO[C@@H](O)[C@@H]2C(CO)=CC[C@H]12`, the Potency result in test [1], in test [2], in test [3], in test [4], in test [5] and in test [6] was “inactive” in each case.
Take `Nc1nc2[nH]c(=O)cnc2c(=O)[nH]1`: the Potency result in test [1], in test [2], in test [3], in test [4], in test [5] and in test [6] was “inactive” in each case.
`O=C1CCC(c2ccc(-n3ccnc3)cc2)=NN1`: the Potency result in test [1], in test [2], in test [3], in test [4], in test [5] and in test [6] was “inactive” in each case.
As to `Nc1nc2c(ncn2[C@@H]2O[C@H](CO)[C@@H](O)[C@@H]2O)c(=O)[nH]1`, the Potency entry in test [1], in test [2], in test [3], in test [4], in test [5] and in test [6] was “inactive” throughout.
On to `NC1C=CC=C(C(=O)O)C1` (centres undefined), for which the Potency entry in test [1], in test [2], in test [3], in test [4], in test [5] and in test [6] was “inactive” in each case.
On to `C=CC(N)CCC(=O)O` (centres undefined), for which the Potency entry in test [1], in test [2], in test [3], in test [4], in test [5] and in test [6] was “inactive” in each case.
`NCCCCN`: the Potency entry in test [1], in test [2], in test [3], in test [4], in test [5] and in test [6] was “inactive” each time.
Turning to `CCCCCCCC/C=C\CCCCCCCC(=O)NCCO`, the Potency entry in test [1], in test [2], in test [3], in test [4], in test [5] and in test [6] was “inactive” throughout.
Turning to `COc1ccc(-c2ccc(N)[n+](CCCC(=O)O)n2)cc1`, the Potency entry in test [1], in test [2], in test [3], in test [4], in test [5] and in test [6] was “inactive” in each case.
As for `O=C(O)[C@H]1NCCC[C@H]1C(=O)O`, the Potency entry in test [1], in test [2], in test [3], in test [4], in test [5] and in test [6] was “inactive” throughout.
As for `OC[C@H]1O[C@@H](n2cnc3c(NC4CCCC4)ncnc32)[C@H](O)C1O` (some centres undefined), the Potency result in test [1], in test [2], in test [3], in test [4] and in test [5] was “inactive” in each case. Moreover, the Potency in test [6] was 3.1 µM (active).
As for `Nc1nc(Cl)nc2c1ncn2[C@@H]1O[C@H](CO)C(O)[C@H]1O` (some centres undefined), the Potency entry in test [1], in test [2], in test [3], in test [4] and in test [5] was “inactive” in each case. In addition, the Potency in test [6] is 1.23 µM (active).
Take `CCCC(CCC)C(=O)OC1CC2CCC(C1)[N+]2(C)C` (centres undefined): the Potency result in test [1], in test [2], in test [3], in test [4], in test [5] and in test [6] was “inactive” each time.
As to `NS(=O)(=O)c1ccc(-n2nc(C(F)(F)F)cc2-c2ccc(Cl)cc2)cc1`, the Potency entry in test [1], in test [2], in test [3], in test [4], in test [5] and in test [6] was “inactive” each time.
Regarding `Cc1cc2c(cc1Cl)N(C(=O)Nc1ccnc3ccccc13)CC2`, the Potency result in test [1], in test [2], in test [3], in test [4], in test [5] and in test [6] was “inactive” throughout.
Take `CC[C@H](C)C(=O)O[C@H]1CCC=C2C=C[C@H](C)[C@H](CC[C@@H]3C[C@@H](O)CC(=O)O3)[C@H]21`: the Potency entry in test [1], in test [2], in test [4], in test [5] and in test [6] was “inactive” each time. Besides, the Potency in test [3] is 3.48 µM (active).
With `COc1ccccc1CNCCCCCCNCCCCCCCCNCCCCCCNCc1ccccc1OC`, the Potency entry in test [1], in test [2], in test [3], in test [4], in test [5] and in test [6] was “inactive” each time.
With `C=CCN1CCc2cc(O)c(O)cc2C(c2ccccc2)C1` (centres undefined), the Potency result in test [1], in test [2], in test [3], in test [4], in test [5] and in test [6] was “inactive” each time.
For the compound `NC1(C(=O)O)CC1`, the Potency result in test [1], in test [2], in test [3], in test [4], in test [5] and in test [6] was “inactive” in each case.
